# Data published in PubChem BioAssay AID463173 (ICCB-Longwood Screening Facility, Harvard Medical School, 2010).
# The campaign covered roughly 52,000 compounds. About 4,300 (8.3%) were called active. The full list was thinned out, with actives kept by preference. Values without a mark were called inactive. No stated cut-off is given here; in the data, active means survival mostly below about 52% (no sharp cut-off); inactive means mostly above about 56%.
# Tested on: DeltatarO mutant
# Experiment: S. aureus survival, RN4220 and DeltatarO strains – OD600, teichoic acid synthesis inhibitors, primary screen (AID 463173)
# Settings: S. aureus RN4220 wild type/DeltatarO growth, OD600, 18 h, hits give low values, screened at 18.75 µg/mL (by protocol)
row,SMILES,survival
1,CCN(C(=O)Cn1c(=O)n(Cc2ccccc2)c(=O)c2c1c1cc(OC)ccc1n2C)c1ccccc1,84%
2,Sc1ccc2oc3ccc(S)cc3c2c1,93%
3,Cc1ccc(-c2nnc(Nc3ccc(C(N)=O)cc3)c3ccccc23)cc1S(=O)(=O)N1CCCCC1,128%
4,Cc1c(/C=C(\C#N)C(=O)Nc2cccc(Cl)c2)c2ccccc2n1Cc1ccccc1Cl,123%
5,Cc1cccc(-c2nc(C)c(CCNC(=O)C(=O)Nc3ccc(C)c(C)c3)s2)c1,88%
6,Cc1cc(NC(=O)CCNS(=O)(=O)c2ccc3c(c2)CCCC(=O)N3)ccc1Br,76%
7,Cc1cccc(NC(=O)CSc2nc3ccccc3nc2N2CCCCC2)c1C,75%
8,CC(C)(C)NC(=O)CCSc1nc(-c2ccc3c(c2)OCO3)cc(C(F)(F)F)n1,15% (active)
9,COc1ccc(OC)c(NC(=O)c2cnn(-c3ccc(C)cc3)c2C2CCNCC2)c1,92%
10,CC(C)c1noc(-c2ccccc2OCC(=O)Nc2ccccc2[N+](=O)[O-])n1,44% (active)
11,O=C(Cn1c(=O)nc(-c2ccccc2)c2ccccc21)Nc1cccc(C(F)(F)F)c1,104%
12,O=C(Nc1c(C(=O)N2CCN(c3ccccc3)CC2)oc2ccccc12)c1ccco1,37% (active)
13,COc1cccc(C2C(C(=O)Nc3ccccc3OC)=C(C)Nc3nc4ccccc4n32)c1 (centres undefined),51%
14,Cc1ccc2nc(-c3ccc(NC(=O)C(F)(F)F)cc3)sc2c1,98%
15,CCOc1ccccc1N1CC(c2nc3ccccc3n2CCCOc2ccccc2)CC1=O (centres undefined),68%
16,Cc1oc2ncn(C)c(=O)c2c1C(=O)NCc1ccc(Cl)cc1,84%
17,COc1ccc(-c2oc3ncn4nc(-c5ccccc5O)nc4c3c2-c2ccc(OC)cc2)cc1,62%
18,O=C(NC1CCCCCC1)c1cc2c(Cl)nc3ccccc3c2s1,116%
19,CS(=O)(=O)c1ncc(Cl)c(C(=O)Nc2c(C(=O)c3ccc(Cl)cc3)oc3ccccc23)n1,109%
20,Cc1ccc(S(=O)(=O)c2nc(-c3ccc(F)cc3)oc2N2CCN(c3ccccc3)CC2)cc1,107%

row,SMILES,survival
1,O=C(Cc1ccccc1)Nc1c(C(=O)Nc2ccccc2F)oc2ccccc12,83%
2,Cc1ccc(N(C)C(=O)C2CCN(S(=O)(=O)c3cn(C)cn3)CC2)cc1,37% (active)
3,NC1CCN(C(=O)NC2CCCCC2)CC1,89%
4,CCCCc1ccc(NC(=O)Cn2nnc3sc4c(c3c2=O)CCC(C)C4)cc1 (centres undefined),58%
5,O=C(Nc1cccnc1)c1cc(-c2cccc(Cl)c2)on1,115%
6,COc1ccc(NC(=O)CSc2nc3ccccc3[nH]2)cc1,70%
7,Cc1ccc(C(C)C)c(OCC(=O)Nc2ccc3c(c2)nc(CCNC(=O)c2ccco2)n3C)c1,54%
8,CCc1ccc(N2C(=O)CSC23C(=O)N(Cc2cccc(F)c2)c2ccccc23)cc1 (centres undefined),124%
9,Cc1ccc(C(=O)c2oc3ccccc3c2NC(=O)COc2ccccc2Cl)cc1,123%
10,CCOc1ccc(-c2nonc2NC(=O)c2oc3ccc(Br)cc3c2C)cc1,50%
11,COc1ccc(OCC(=O)Nc2cc(-c3nc4ccccc4s3)ccc2C)cc1,45% (active)
12,CCN(CC)C(=O)CSc1nc2cc3c(cc2c(=O)n1CCCCCC(=O)NCc1ccc(OC)cc1)OCO3,-1% (active)
13,Cc1ccc(CNC(=O)c2ccc3c(c2)CCN3S(=O)(=O)c2ccccc2)cc1,37% (active)
14,COc1ccc(Cn2c(=O)[nH]c3cc(C(=O)N4CCN(c5cccc(OC)c5)CC4)ccc3c2=O)cc1,63%
15,O=C1c2ccccc2C(=O)N1COc1cccc2cccnc12,97%
16,CC1CN(C(=O)CCC(=O)NCc2cccs2)c2cc(Cl)ccc2O1 (centres undefined),84%
17,CC(C)NC(=O)C1CCN(C(=O)N2CC(C)Oc3ccccc32)CC1 (centres undefined),72%
18,CCCN1c2cccc3cccc(c23)S1(=O)=O,101%
19,COc1ccc(CNC(=O)c2ccc(-c3nc(CSc4ccccc4)c(C)o3)cc2)cc1OC,78%
20,Cc1ccc(C)c(N2CCN(CCCNC(=O)c3cnn(-c4ccccc4)c3C3CCN(C(=O)OC(C)(C)C)CC3)CC2)c1,104%

row,SMILES,survival
1,CC(C)Sc1ncc(Cl)c(C(=O)Nc2ccc(S(=O)(=O)N(C)c3ccccc3)cc2)n1,55%
2,Cc1cc(C)cc(NS(=O)(=O)c2ccc3[nH]cc(C(=O)NC4CCCCC4)c(=O)c3c2)c1,17% (active)
3,COc1ccc(NC(=O)c2oc3ccccc3c2NC(=O)c2cc(=O)c3cc(Cl)ccc3o2)cc1,54%
4,CCOc1ccccc1CNC(=O)C1CCN(S(=O)(=O)c2ccc3c(ccn3C)c2)CC1,96%
5,Fc1ccccc1Oc1ncnc2c1oc1ccccc12,37% (active)
6,Cc1cccc(C)c1Nc1c(-c2cccs2)nc2ncccn12,76%
7,COc1ccc(OC)c(S(=O)(=O)NCCc2csc3nc(-c4ccccc4)nn23)c1,-1% (active)
8,CCCC1=Nc2cc(C(=O)NC3CCCCC3)ccc2Sc2ccc(C)cc21,94%
9,CCCCn1cc(S(=O)(=O)c2ccc(C)c(C)c2)c(=O)c2cc(F)c(N3CCN(C)CC3)cc21,101%
10,COc1cccc(Cn2c(Oc3cc(C)cc(C)c3)nc3c2c(=O)n(C)c(=O)n3C)c1,31% (active)
11,CCOc1ccc(-c2cc(NC(=O)Nc3ccc(Cl)cc3)c(C(=O)OC)s2)cc1,101%
12,CCN(CC)CCCNC(=O)CSc1nc2nc(C)c(Cc3ccccc3C)c(C)n2n1,75%
13,CC1CCN(S(=O)(=O)c2nnc(NC(=O)c3ccc(C(C)C)cc3)s2)CC1,62%
14,CCC1CN(C(=O)Nc2cc(Cl)c(OC)cc2OC)c2ccccc2O1 (centres undefined),61%
15,CCOC(=O)Cn1c(=O)n(C2CCCCC2)c2nc(-c3ccc(OCC)cc3)nc(C(N)=O)c21,86%
16,COc1cccc(Cc2nc3ccccc3nc2SCC(=O)Nc2cccc(C)c2)c1,94%
17,O=C(CS(=O)(=O)c1cccc2nsnc12)Nc1ccc(F)cc1F,102%
18,O=C(CN(c1ccc(Cl)c(C(F)(F)F)c1)S(=O)(=O)c1ccccc1)Nc1cccnc1,47% (active)
19,O=C(NCCn1cc(SCc2ccccc2Cl)c2ccccc21)c1cccs1,57%
